Values joined by “and” are separate entries in the source; they are usually repeats but may differ in a detail not shown here. Identical values can stand only once. The panel holds about 83,000 compounds, 20% with a hit somewhere; the sample as a whole holds those more often.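 Negative percent growth values reflect cell death: -40 means 40% of the cells present at the start died, and -100 means all died.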 Active and inactive are the calls of the source. How the source made its calls: active means growth percent below 10; inactive means the rest.

One experiment deals with HCC-2998 colon. Kind of experiment: NCI-60 one-dose screen, 48 h (100 = growth as untreated, 0 = no growth, -100 = all killed). As to conditions: 10 µM unless noted.
On to `CCOC(=O)C1C(C=C(C)C)C1(C)C` (stereo not drawn), for which the growth is 96% (inactive).

Consider `CC(=O)Nc1nc2c(s1)C1=CC[C@H]3[C@@H]4CC[C@H](OC(C)=O)[C@@]4(C)CC[C@@H]3[C@@]1(C)CC2`, for which the growth is 93.7% (inactive).

As to `C[C@]12CC[C@H](O)C[C@@H]1CC[C@@H]1[C@@H]2CC[C@]2(C)OC(=O)CC[C@@H]12`, the growth was 102% (inactive).

With `Cc1cc[c-]cc1.Fc1c[c-]c(-c2ccccn2)c(F)c1.N#CCC[PH+](CCC#N)c1ccccc1.[Pt+2]`, the growth was 82.4% (inactive).

With `Cc1cc(N(CCCl)CCCl)ccc1C=Nc1ccc(-c2csc(-c3ccccc3)n2)cc1`, the growth was 94.2% (inactive).

`Oc1ccccc1C=NCCN=Cc1ccccc1O`: the growth was 105% (inactive).

For the compound `COC12CC3(C)C(C4=CC(=O)OC4)CCC3(O)C3CCC4=CC(=O)CCC4(CO1)C32` (stereo not drawn), the growth is 131% (inactive).

Regarding `COc1ccn(C)c(=O)c1C#N`, the growth was 101% (inactive).

For the compound `N#CCN(CC#N)[N+](=O)[O-]`, the growth is 115% (inactive).

On to `O=C(O)c1ccccc1N(CCO)CCCl`, for which the growth was 103% (inactive).

For the compound `CN1[C@@H](CC(=O)c2ccccc2)CCC[C@H]1CC(=O)c1ccccc1`, the growth is 126% (inactive).

For `OCCN=Cc1c[nH]c2ccccc12`, the growth was 107% (inactive).

Take `C=CC[PH+](c1ccccc1)c1ccccc1.C=CC[PH+](c1ccccc1)c1ccccc1.[Pt+2].[S-]c1nc2ccccc2[nH]1.[S-]c1nc2ccccc2[nH]1`: the growth is -33.2% (active).

Regarding `COC(=O)C1=CCCN(C)C1`, the growth was 102% (inactive) and 124% (inactive).

Consider `CC[C@H](C)[C@H](NC(=O)[C@H]1CCCCN1C)C(=O)N(C)[C@H](C[C@@H](OC(C)=O)c1cccc(C(=O)N[C@@H](Cc2ccccc2)C[C@H](C)C(=O)OC)n1)C(C)C`, for which the growth was 15.4% (inactive).

As for `N#CCCc1ccccc1`, the growth was 103% (inactive).

Consider `CNC(=O)O/N=C(\SC)C(=O)N(C)C`, for which the growth is 77.4% (inactive).

With `CCC1(CCSC#N)C(=O)NC(=O)NC1=O`, the growth was 98.2% (inactive).

As to `Oc1ccccc1C=NCCN=Cc1ccccc1O.[Fe]`, the growth was 111% (inactive).

Take `CCCCCCCCCCCCCCCC[N+](C)(C)C`: the growth is -91% (active) and 20.9% (inactive).

For `C[N+]1(C)CCCC1c1cccnc1` (stereo not drawn), the growth is 91.2% (inactive).

The next experiment relates to KM12 colon. The experiment is described as above. The conditions noted are these: 10 µM unless noted.
With `CCOC(=O)C1C(C=C(C)C)C1(C)C` (stereo not drawn), the growth was 94.5% (inactive).

Turning to `O=C/C=C/c1ccco1`, the growth was 97.6% (inactive).

Consider `Cn1cc(-c2csc(-c3cn(CCCCN4CCOCC4)c4ccc(F)cc34)n2)c2cccnc21`, for which the growth was 52.5% (inactive).

Consider `CC(=O)Nc1nc2c(s1)C1=CC[C@H]3[C@@H]4CC[C@H](OC(C)=O)[C@@]4(C)CC[C@@H]3[C@@]1(C)CC2`, for which the growth was 50.8% (inactive).

As for `C[C@]12CC[C@H](O)C[C@@H]1CC[C@@H]1[C@@H]2CC[C@]2(C)OC(=O)CC[C@@H]12`, the growth is 92.5% (inactive).

`C[C@]12CCc3sc(Nc4ccc(O)cc4)nc3C1=CC[C@@H]1[C@@H]2CC[C@]2(C)C(=O)CC[C@@H]12`: the growth was 46.7% (inactive).

With `O=C(O)C(Br)CBr` (stereo not drawn), the growth was 104% (inactive).

Consider `Cc1cc[c-]cc1.Fc1c[c-]c(-c2ccccn2)c(F)c1.N#CCC[PH+](CCC#N)c1ccccc1.[Pt+2]`, for which the growth was 74.1% (inactive).

As to `O=P(O)(Nc1ccccc1)Nc1ccccc1`, the growth is 95.9% (inactive).

For the compound `Cc1cc(N(CCCl)CCCl)ccc1C=Nc1ccc(-c2csc(-c3ccccc3)n2)cc1`, the growth is 89.5% (inactive).

Regarding `Oc1ccccc1C=NCCN=Cc1ccccc1O`, the growth is 104% (inactive).

For the compound `COC12CC3(C)C(C4=CC(=O)OC4)CCC3(O)C3CCC4=CC(=O)CCC4(CO1)C32` (stereo not drawn), the growth was 114% (inactive).

In the case of `CC12CCC3C(CCC4CC(O)CCC43C)C1CCC2=O` (stereo not drawn), the growth was 98.9% (inactive).

`COc1cc(-c2ccc(N)c(OC)c2)ccc1N`: the growth is 101% (inactive).

`COc1ccn(C)c(=O)c1C#N`: the growth is 96.6% (inactive).

`CCCCCCCCCCCCCCCC[N+](C)(C)Cc1ccccc1`: the growth is -81% (active) and -85.4% (active).

For the compound `Cc1nc2ccccc2c(=O)n1-c1ccccc1F`, the growth was 105% (inactive).

Consider `C[C@]12CC[C@H]3[C@@H](C[C@@H]4SC(Nc5ccccc5)=N[C@@]45C/C(=N/O)CC[C@]35C)[C@@H]1CCC2=O`, for which the growth is 67.8% (inactive).

As for `N#CCN(CC#N)[N+](=O)[O-]`, the growth is 112% (inactive).

Consider `O=C(O)c1ccccc1N(CCO)CCCl`, for which the growth is 103% (inactive).

In the case of `O=[N+]([O-])c1cc(Cl)c(Cl)cc1Cl`, the growth was 109% (inactive) and 113% (inactive).

Turning to `CN1[C@@H](CC(=O)c2ccccc2)CCC[C@H]1CC(=O)c1ccccc1`, the growth was 110% (inactive).

With `O=Cc1cn(Cc2ccccc2)c2ccccc12`, the growth was 101% (inactive).

`OCCN=Cc1c[nH]c2ccccc12`: the growth is 102% (inactive).

For `C=CC[PH+](c1ccccc1)c1ccccc1.C=CC[PH+](c1ccccc1)c1ccccc1.[Pt+2].[S-]c1nc2ccccc2[nH]1.[S-]c1nc2ccccc2[nH]1`, the growth is -63% (active).

Take `O=NN1CCCCC1`: the growth is 104% (inactive).

On to `COC(=O)C1=CCCN(C)C1`, for which the growth is 117% (inactive) and 109% (inactive).

Consider `CC[C@H](C)[C@H](NC(=O)[C@H]1CCCCN1C)C(=O)N(C)[C@H](C[C@@H](OC(C)=O)c1cccc(C(=O)N[C@@H](Cc2ccccc2)C[C@H](C)C(=O)OC)n1)C(C)C`, for which the growth was 4.26% (active).

For `CC1(C)CN=C(NN=C(/C=C/c2ccc(C(F)(F)F)cc2)/C=C/c2ccc(C(F)(F)F)cc2)NC1`, the growth is -86.8% (active).

With `Cc1ccc(P(=O)(O)O)cc1`, the growth is 104% (inactive).

On to `Nc1ccc2c(c1)Cc1cc(N)ccc1-2`, for which the growth is 82.6% (inactive).

Turning to `N#CCCc1ccccc1`, the growth was 109% (inactive).

In the case of `CNC(=O)O/N=C(\SC)C(=O)N(C)C`, the growth was 102% (inactive).

For `CCC1(CCSC#N)C(=O)NC(=O)NC1=O`, the growth is 104% (inactive).

As for `Oc1ccccc1C=NCCN=Cc1ccccc1O.[Fe]`, the growth was 93% (inactive).

On to `CCCCCCCCCCCCCCCC[N+](C)(C)C`, for which the growth was -83% (active) and -93.1% (active).

As to `C[N+]1(C)CCCC1c1cccnc1` (stereo not drawn), the growth was 103% (inactive).

These data come from PubChem BioAssay (NCI).
